TWEAK-Fn14 inh: blocks TWEAK-Fn14 interaction in a reporter cell assay | TWEAK-stimulated Fn14 reporter cells, luciferase luminescence, 8 h | inhibition, % at 10 µM | 360,000 tested, 2% active; in the data active means inhibition above about 50%
LGR2 antag: Drosophila LGR2 receptor signaling inhibition; HEK293 LGR2, CRE-luciferase, bursicon-stimulated, 4 h; inhibition, % at 9.99 µM; 380,000 tested, 0.35% active; AID 720647;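 active means drop in luminescence signal, shown as inhibition above about 50% in the replicate tests, limit read from the data, passing the limit was not always enough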;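 further: agonist challenge used bursicon conditioned medium at about half maximal strength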
TROY signal inh: inhibitors of TROY-dependent NF-kB signaling; inhibition, % at 10 µM; AID 1347056; Q293 LMP1-TROYcd NF-kB luciferase reporter, 4 h; 360,000 tested, 0.98% active;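 active means compounds whose plate-normalised and pattern-corrected inhibition of the luciferase reporter signal at the single screening dose is 50% or more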
PAX8 inh HTS: PAX8 transcriptional activity inhibition; RMG-I TPO-luciferase reporter, SteadyGlo, 24 h; inhibition, % at 12.6 µM; 360,000 tested, 1.2% active;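 active means mean replicate inhibition at least 60% with every replicate also reaching 60%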;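 further: luciferase light reporting Pax8 driven TPO promoter activity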
LMP1 NFkB inh: Epstein-Barr LMP1 NF-kappaB reporter inhibition. LMP1-induced NF-kappaB luciferase reporter cells, luminescence. inhibition, % at 12.5 µM. 350,000 tested, 0.69% active. AID 504558; in the data active means inhibition above about 41%
EWS-Fli inh: inhibitors of EWS/Fli oncoprotein transcriptional activity. inhibition, % at 12.6 µM. A673 NR0B1-luciferase reporter, viability-normalised. 350,000 tested, 0.67% active;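 active means mean inhibition of at least 50% after viability correction, with every replicate also passing that limit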;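 further: firefly luciferase signal divided by Alamar Blue viability fluorescence both relative to DMSO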
Numbers stand for hits; i = inactive; nt = no result given; ! = a repeat was not active. A selection: hits, their analogues and other compounds. The true share with any hit is near 3.2%.

SMILES	TWEAK-Fn14 inh	LGR2 antag	TROY signal inh	PAX8 inh HTS	LMP1 NFkB inh	EWS-Fli inh
O=C(CCCCN1CCCCC1)c1ccccc1	i	i	i	i	i	i
CCC(C)Sc1cc(-c2nc3ccccn3c2NC2CCCCC2)ccc1OC (stereo not given)	i	53!	i	i	i	i
C[C@@H]1CN([C@@H](C)CO)C(=O)Cc2cc(NC(=O)c3ccncc3)ccc2O[C@H]1CN(C)Cc1ccc(C(=O)Nc2ccccc2N)cc1	nt	i	nt	i	nt	i
CO[C@@H](CN(C)Cc1nccs1)[C@H](C)CN([C@@H](C)CO)S(=O)(=O)c1ccc(C)cc1	nt	i	nt	nt	nt	i
c1ccc(SCc2cn3cccnc3n2)nc1	i	i	i	i	i	i
Cc1cc2[nH]c3c(c[n+](C)c4ccccc34)c2cc1C	i	100	i	111	i	82
Clc1ccc2nc(-c3ccc4c(c3)OCO4)cn2c1	73.1	85.8	i	i	60.1	i
C[C@H](CO)N1C[C@H](C)[C@@H](CN(C)Cc2ccc(Cl)c(Cl)c2)Oc2ccc(NC(=O)Cn3cnnn3)cc2C1=O	i	i	i	i	i	i
O=C(Nc1ccc2c(c1)OCCO2)c1ccccc1	i	nt	i	nt	i	nt
CN(C)C(=O)[C@H]1[C@H](CO)[C@H]2Cn3c(ccc(C4=CCCCC4)c3=O)[C@@H]1N2Cc1cccnc1	nt	i	nt	nt	nt	i
COc1ccc(C(=O)NC(CO)c2nnc(SCc3ccc(Cl)c(Cl)c3)n2C)cc1 (stereo not given)	i	i	i	nt	i	nt
O=C(Nc1ccc2nc(-c3ccc4nc[nH]c4c3)[nH]c2c1)c1cccs1	i	nt	i	68	i	nt
CCC(C)NC(=O)c1cc2cc3ccc(OC)cc3nc2s1 (stereo not given)	51	nt	i	i	i	nt
Cc1noc(C)c1NC(=O)N(C)C[C@H]1OCCCC[C@H](C)Oc2ccc(NC(=O)C3CCCCC3)cc2C(=O)N([C@H](C)CO)C[C@@H]1C	nt	i	nt	i	nt	i
C[C@H](CO)N1C[C@H](C)[C@@H](CN(C)Cc2ccc(Cl)c(Cl)c2)OCCCC[C@H](C)Oc2ccc(N(C)C)cc2C1=O	nt	i	nt	i	nt	i
CN(CCNC(=O)C1CCN(S(=O)(=O)N2CCOCC2)CC1)CCc1ccccc1	i	i	i	nt	41.5	nt
Cc1ccccc1NC(=S)N(Cc1ccccn1)Cc1ccccc1Cl	i	i	i	i	i	i
Cc1cc(C=C2C(=O)c3ccccc3C2=O)c(C)n1-c1ccccc1	89	nt	i	nt	i	nt
Cc1cccc(C(=O)NCN2CCN(c3ccccc3C#N)CC2)c1	i	i	i	i	82	i
COC(=O)C[C@H]1C=C[C@@H](NS(=O)(=O)c2ccccc2F)[C@@H](CO)O1	nt	i	nt	i	nt	i
O=C1CC(=O)OC(c2ccc([N+](=O)[O-])cc2)O1	102	nt	i	nt	i	nt
Cc1cc(C(=O)Nc2cccc3c2O[C@@H](CN(C)C(=O)Nc2ccc(F)cc2)[C@@H](C)CN([C@@H](C)CO)C3=O)n(C)n1	nt	i	nt	i	nt	i
O=[N+]([O-])c1ccc(Nc2nc(N/N=C\c3ccc4c(c3)OCO4)nc(N3CCCCC3)n2)cc1	54.5	nt	i	i	i	nt
Cc1cc(C)nc(Sc2nc(Nc3ccccc3)nc(Sc3nc(C)cc(C)n3)n2)n1	i	i	i	61.2	i	nt
COc1ccc(NC(=O)C2CCCN2S(=O)(=O)c2ccc(Cl)cc2)cc1 (stereo not given)	77.2	i	i	i	i	i
O=C1N(Cc2ccccc2)Cc2ccccc2[C@@H]2OC(c3ccc(OCCCO)cc3)=N[C@]12Cc1ccccc1	nt	nt	nt	64.2	nt	i
CCSc1nnc(NC(=O)C(C)C)s1	i	i	i	i	i	i
Cc1ccccc1S(=O)(=O)N1[C@@H]2Cn3c(cccc3=O)[C@H]1[C@@H](C(=O)N1CCOCC1)[C@@H]2CO	nt	i	nt	i	nt	i
